Measured values taken from PubChem BioAssay AID651804 (National Center for Advancing Translational Sciences (NCATS), 2012).
The campaign covered roughly 1,200 compounds. About 20 (2%) were called active. Entries that show only a call come without a potency. Not shown: some 23% with an inconclusive outcome. The sample holds actives, similar compounds and a random draw of the others, so the mix is not that of the screen. Calls come from the whole dose curve; as a rule, active = well fitted inhibition curve with a large enough effect; inconclusive = small, poorly fitted or top-dose-only effect; inactive = no such curve, though single readings can be large or run the other way.

Biological target: Transcriptional regulator ERG (Homo sapiens) (UniProt P11308)
Assay: qHTS for Small Molecule Inhibitors of the ERG Ets/DNA interaction: HTRF assay against cherry picks
Conditions: His-ERG Ets domain with biotin-DNA; series mostly up to 154 µM
Outline: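 HTRF of His-tagged ERG Ets domain (200 nM solution) with biotin-DNA (200 nM solution) in 300mM KCl, 50mM Tris-HCl pH 7.5, 1mM EDTA, 1mM DTT; 10 min RT. Anti-His cryptate donor plus streptavidin acceptor added, 10 min, FRET read at 615/665 nm.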
Potency is the fitted concentration of half-maximal effect.

Chain of Transcriptional regulator ERG (Homo sapiens) (P11308 whole entry, looked up): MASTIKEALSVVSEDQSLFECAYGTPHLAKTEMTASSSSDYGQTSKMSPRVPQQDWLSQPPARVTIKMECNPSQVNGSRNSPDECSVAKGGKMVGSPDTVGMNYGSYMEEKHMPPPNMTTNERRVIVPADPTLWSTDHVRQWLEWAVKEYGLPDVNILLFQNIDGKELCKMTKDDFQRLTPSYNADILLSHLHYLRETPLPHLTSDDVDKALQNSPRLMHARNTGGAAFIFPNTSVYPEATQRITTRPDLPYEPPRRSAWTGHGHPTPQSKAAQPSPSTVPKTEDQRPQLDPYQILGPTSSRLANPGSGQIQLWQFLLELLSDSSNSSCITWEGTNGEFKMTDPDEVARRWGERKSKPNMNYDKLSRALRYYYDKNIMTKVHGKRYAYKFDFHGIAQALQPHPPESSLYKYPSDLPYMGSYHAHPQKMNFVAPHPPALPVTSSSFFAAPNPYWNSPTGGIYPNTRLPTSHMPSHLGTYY

SMILES | Potency
N#Cc1c(NC(=O)CCCN2C(=O)c3ccccc3C2=O)oc(-c2ccccc2)c1-c1ccccc1 | inactive
Cc1cc2cc(CNC(=O)C(C)Oc3ccccc3)ccc2n1C (configuration not stated) | inactive
O=C(CSC1=NCCS1)NC(NC(=O)CSC1=NCCS1)c1ccccc1 | inactive
CC1(c2ccccc2Cl)NC(=O)N(CC(=O)Nc2ccccc2OC(F)F)C1=O (configuration not stated) | inactive
Nc1cccc2nc3ccccc3cc12 | 50.1 µM (active)
COc1cccc2c1C(=N)c1c(O)c3c(c(O)c1C2=O)CC(O)(C(C)=O)CC3OC1CC(N)C(O)C(C)O1 (configuration not stated) | 3.98 µM (active)
Cc1ccc(NS(=O)(=O)c2ccc(NC(=O)c3ccccc3C(=O)O)cc2)cc1C | inactive
COCCNC(=O)Cn1c(=O)n(CCCC(=O)NCc2ccc3c(c2)OCO3)c(=O)c2sccc21 | inactive
COc1ccccc1C(C)NC(=O)c1cc(S(=O)(=O)N2CCCCC2)ccc1C (configuration not stated) | inactive
COC(=O)[C@H](Cc1ccccc1)NC(=O)C1(OC(C)=O)CC(OC(C)=O)C(OC(C)=O)C(OC(C)=O)C1 (some centres not stated) | inactive
Cc1cccc(-n2c(-c3ccccc3)c[nH]c2=S)c1C | inactive
CSc1ccccc1NC(=O)CN(C)C(=O)/C=C/c1ccccc1 | inactive
CCc1cc(C(=O)NNC(=S)Nc2cccc(C)c2)cs1 | inactive
Cc1cc(NC(=O)CCC(=O)N(CC(=O)NC2CCCC2)c2ccc(C)c(F)c2)no1 | inactive
CNC(=O)C(=O)NCCN1CCN(C(=O)c2ccc([N+](=O)[O-])cc2)CC1 | inactive
COc1ccc(CCNC(=O)Cn2cc(C(F)(F)F)cc(Cl)c2=O)cc1 | inactive
Cc1ccnn1-c1ccc(C(=O)OCC(=O)Nc2ccc(F)cc2)cc1 | inactive
CCc1ccc(NC(=O)/C(C#N)=C/c2cc3ccc(C)cc3nc2N2CCOCC2)cc1 | inactive
O=S(=O)(NCCNS(=O)(=O)c1ccc(F)cc1)c1ccc(F)cc1 | inactive
Cc1cc(C)nc(N2CCN(c3nnnn3-c3ccccc3)CC2)n1 | inactive
CCC(Oc1ccccc1F)C(=O)NCCCn1ccnc1 (configuration not stated) | inactive
Nc1ccc2[nH]ncc2c1 | inactive
O=C1CC(Cc2ccccc2)C(=O)N1c1ccc(Cl)cn1 (configuration not stated) | inactive
CCN(C(=O)COC(=O)c1ccc(=O)n(Cc2ccccc2)n1)C1CCS(=O)(=O)C1 (configuration not stated) | inactive

SMILES | Potency
c1ccc(Oc2ncnc3ccccc23)cc1 | inactive
CS(=O)(=O)NN1C(=O)c2ccccc2NC1c1cccc(O)c1 (configuration not stated) | inactive
CCCCn1c(=O)[nH]c2nc3cc(N)ccc3nc2c1=O | 50.1 µM (active)
Cc1nn(C2CCS(=O)(=O)C2)c(Cl)c1/C=C/C(=O)OCC(=O)c1c[nH]c2ccccc12 (configuration not stated) | inactive
O=C1CCN(S(=O)(=O)c2ccc(Br)cc2)CCN1 | inactive
Nc1cccc(N2C(=O)c3cccc4c(N)ccc(c34)C2=O)c1 | 39.8 µM (active)
Cc1ccccc1C(=O)N/N=C1/SCC(=O)N1Cc1ccccc1 | inactive
CN(C)CCN1C(=O)c2cccc3cc([N+](=O)[O-])cc(c23)C1=O | 7.94 µM (active)
COc1ccc(NC2CCCN(C(=O)C3(C)CCCCC3)C2)cc1OC (configuration not stated) | inactive
CC(C)(CNC(=O)CC1C(=O)NCCN1Cc1cccc(F)c1)N1CCOCC1 (configuration not stated) | inactive
CCN(C(=O)CSc1nc2cc(C(=O)O)ccc2c(=O)n1Cc1ccccc1)c1ccccc1 | inactive
CCOc1ccc(NC(=O)CN(C)C(=O)c2ccccc2CCc2ccccc2)cc1OCC | inactive
CCN(CC)c1ccc([N+](=O)[O-])cc1C(=O)O | inactive
O=C(COC(=O)/C=C/c1ccc([N+](=O)[O-])cc1)NCc1cccs1 | inactive
COC(=O)C1=C(C)NC(C)=C(C(=O)OC)C1c1ccc(-c2cccc(Cl)c2Cl)o1 | inactive
CCc1ccc(Nc2ncnc3nc[nH]c23)cc1 | inactive
CCn1cc(S(=O)(=O)Nc2ccc(Cl)cc2F)cn1 | inactive
COc1ccc(-c2n(CC(=O)OC3CC(C)CCC3C(C)C)c3ccccc3[n+]2C)cc1 (configuration not stated) | inactive
O=C(NCc1cccnc1)c1ccccc1-c1nc(-c2ccccc2)no1 | inactive
CC(=O)Nc1cccc(NC(=O)c2ccccc2OCc2c(C)noc2C)c1 | inactive
Cc1[nH]c2ccc(C(=O)OCC(=O)Nc3cccc(S(N)(=O)=O)c3)cc2c1C | inactive
CC(C)CCNC(=O)c1ccc2c(SCC(=O)O)c3c(nc2c1)CCCC3 | inactive
Cc1ccc(-c2noc(C3CCCN(C(=O)c4cccc([N+](=O)[O-])c4)C3)n2)o1 (configuration not stated) | inactive
